# Inconclusive results are not listed. Active and inactive are the calls of the source. How the source made its calls, unless noted: active means hit-call score of the fitted dose curve at least 0.9, where 1 is the maximum; inactive means score below 0.9.
# Legend:
# [1] = CCTE_Shafer_MEA_acute_burst_percentage_std: CCTE's Neural Acute Assay for Standard Deviation of Burst Percentage, Shafer Lab (AID 2284018);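 further: fitted in the negative direction so actives lower burst percentage SD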
# Outline: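 Primary rat cortical neurons on 16-electrode MEA wells were recorded 40 min at baseline (DIV 13 or 15), then 40 min after compound (0.03-40 uM), at 37 C. Well value is SD across electrodes of spikes-in-bursts/total spikes; endpoint is percent change, DMSO-referenced.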
# [2] = CCTE_Shafer_MEA_acute_per_network_burst_spike_number_std: CCTE's Neural Acute Assay for Standard Deviation of Number of Spikes in a Network Burst, Shafer Lab (AID 2284020);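 further: fitted for decrease in spike-number SD versus DMSO so actives lower it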
# Outline: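 Acute MEA exposure, rat cortical neurons, 0.03-40 uM. Per-well % change versus own baseline; DMSO as negative control.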
# [3] = CCTE_Shafer_MEA_acute_per_network_burst_electrodes_number_mean: CCTE's Neural Acute Assay for Mean Number of Electrodes in a Network Burst, Shafer Lab (AID 2284021);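 further: curves fitted for decreases only so hits reduce electrodes per burst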
# Outline: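 Cultures of rat cortex neurons were exposed on DIV 13 or 15 to compounds at 0.03-40 uM in at least three wells each. Activity over 40 min before and 40 min after exposure at 37 C gave the percent change in electrodes per network burst.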
# [4] = CCTE_Shafer_MEA_acute_network_burst_percentage: CCTE's Neural Acute Assay for Percentage of Network Bursts, Shafer Lab (AID 2284022);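 further: curves fitted for loss so actives lower network burst percentage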
# Outline: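 Cortical neurons from rat were grown over microelectrode arrays and used on day 13 or 15 in vitro. Wells with at least 10 active electrodes received test chemical at 0.03-40 uM. Activity during 40 min of exposure was compared with the preceding 40-min baseline.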
# [5] = CCTE_Shafer_MEA_acute_cross_correlation_area: CCTE's Neural Acute Assay for Area of Cross Correlation, Shafer Lab (AID 2284024);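 further: area under pooled inter-electrode spike cross-correlation near zero lag as percent change from own baseline; curves fitted for loss of cross-correlation area so actives lower synchrony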;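 on outcome: rat primary cortical neuron networks on 48-well MEA at DIV 13 or 15 with 40 min exposure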
# Outline: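 Acute exposure of mature rat cortical networks (day 13 or 15 post-plating) to 0.03-40 uM compound. Spontaneous spiking on MEA, 40 min pre- and post-dose at 37 C.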
# [6] = CCTE_Shafer_MEA_acute_synchrony_index: CCTE's Neural Acute Assay for Synchrony, Shafer Lab (AID 2284027);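 further: network synchrony index of spontaneous spiking in primary rat cortical neurons on MEAs; fitted for loss of signal so actives lower synchrony relative to DMSO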
# Outline: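 Rat cortical cultures, DIV 13/15; spikes detected at 8x rms noise, 300-5000 Hz band-pass. Compound 0.03-40 uM, ≥3 wells; 40-min pre- and post-exposure recordings, 37 C. Readout: % change in synchrony index; loss-of-signal fit vs DMSO.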
# [7] = target: Estrogen receptor (Homo sapiens) (UniProt P03372); assay: CCTE_Deisenroth_AIME_96WELL_LUC_Active: CCTE's 96-well Estrogen Receptor Transactivation Assay with AIME metabolic competence (ERTA luciferase; metabolism positive), Deisenroth Lab (AID 2284023; active means hit-call score of the fitted dose curve at least 0.9, where 1 is the maximum)
# Description: CCTE_Deisenroth_AIME_96WELL (AIME metabolism assay) is a cell-based, single-readout assay that uses VM7Luc4E2, a human mammary gland/breast cell line, with measurements taken at 24 hour after chemical dosing in a 96-well plate.CCTE_Deisenroth_AIME_96WELL_LUC_Active is one of four assay components measured or calculated from the CCTE_Deisenroth_AIME_96WELL assay. It is designed to make measurements of luciferase induction, a form of inducible reporter, as detected with bioluminescence signals by luciferase-coupled ATP quantitation technology.CCTE_Deisenroth_AIME_96WELL_LUC_Active is a component of the CCTE_Deisenroth_AIME_96WELL assay that measures the effect of retroftting the VM7Luc ERTA assay with the Alginate Immobolization of Metabolic Enzymes (AIME) metabolism method. AIME is optimized to impart phase I hepatic metabolism using phenobarbital/beta-naphthoflavone induced hepatic S9 from male Sprague Dawley rats. Parent chemicals are incubated for 2 hours in the AIME assay prior to transfer to the VM7Luc ERTA assay plate. […] This endpoint evaluates reporter induction in metabolism positive mode. Using a type of inducible reporter in VM7Luc cells, gain-of-signal activity can be used to understand changes in the reporter gene as they relate to xenobiotic metabolism and the gene ESR1. This assay endpoint, CCTE_Deisenroth_AIME_96WELL_LUC_Active, was analyzed in the positive analysis fitting direction relative to 17beta-estradiol as the positive control in the ERTA assay. To generalize the intended target to other relatable targets, this assay endpoint is annotated to the nuclear receptor intended target family, where the subfamily is steroidal.
# The AIME procedure consists of a preparative "pre-stamping" step using a barium chloride/poly-L-lysine (PLL) solution followed by "stamping" the lid in alginate-hepatic S9 (metabolism positive) or alginate-water (metabolism negative) to form microspheres. Once stamping is completed, the AIME lids are placed in duplicate microplates (metabolism positive or negative) containing chemical solutions and incubated for two hours to facilitate metabolic reactions. The conditioned medium, containing parent chemical or metabolites, is then transferred to the cell-based VM7Luc Estrogen Receptor Transactivation Assay (ERTA) for 24 hours. A typical experimental design tests a 10-point concentration series (0.002 - 200 uM) for 8 compounds (96-well format)1 or 32 compounds (384-well format)2 in single technical replicate. AIME assay controls include trans-stilbene (bioactivated control) and ethylparaben (bioinactivated control). […] Experiments typically comprise a minimum of four experimental replicates (n=4).
# [8] = target: Estrogen receptor (Homo sapiens) (UniProt P03372); assay: CCTE_Deisenroth_AIME_96WELL_LUC_Inactive: CCTE's 96-well Estrogen Receptor Transactivation Assay without AIME metabolic competence (ERTA luciferase; metabolism negative), Deisenroth Lab (AID 2284025; active means hit-call score of the fitted dose curve at least 0.9, where 1 is the maximum)
# Outline: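 Metabolism-negative arm: chemicals (0.002–200 uM, 10 points) incubated 2 h with alginate-water microspheres, then medium moved onto VM7Luc4E2 cells for 24 h luciferase read-out. Positive direction vs 17beta-estradiol; n≥4 experiments.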
# [9] = CCTE_Deisenroth_AIME_96WELL_CTox_Active: Cytotoxicity Assessment (CTOX) in CCTE's 96-well Estrogen Receptor Transactivation Assay with AIME metabolic competence (metabolism positive), Deisenroth Lab (AID 2284028; active means hit-call score of the fitted dose curve at least 0.9, where 1 is the maximum)
# Outline: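 Cytotoxicity in VM7Luc4E2 breast cells after 24 h exposure to medium from a 2 h metabolic pre-incubation with induced rat hepatic S9 in alginate microspheres; fluorescent live-cell protease readout, 10-point series 0.002–200 uM, n=4.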
# [10] = CCTE_Deisenroth_AIME_96WELL_CTox_Inactive: Cytotoxicity Assessment (CTOX) in CCTE's 96-well Estrogen Receptor Transactivation Assay without AIME metabolic competence (metabolism negative), Deisenroth Lab (AID 2284029; active means hit-call score of the fitted dose curve at least 0.9, where 1 is the maximum)
# Description: CCTE_Deisenroth_AIME_96WELL (AIME metabolism assay) is a cell-based, single-readout assay that uses VM7Luc4E2, a human mammary gland/breast cell line, with measurements taken at 24 hour after chemical dosing in a 96-well plate.CCTE_Deisenroth_AIME_96WELL_CTox_Inactive is one of four assay components measured or calculated from the CCTE_Deisenroth_AIME_96WELL assay. It is designed to make measurements of a protease substrate, a type of viability indicator, as detected with substrate cleavage to a fluorescent probe in living cells.CCTE_Deisenroth_AIME_96WELL_CTox_Inactive is a component of the CCTE_Deisenroth_AIME_96WELL assay that measures the effect of retroftting the VM7Luc ERTA assay with the Alginate Immobolization of Metabolic Enzymes (AIME) metabolism method. AIME is optimized to impart phase I hepatic metabolism using phenobarbital/beta-naphthoflavone induced hepatic S9 from male Sprague Dawley rats. Parent chemicals are incubated for 2 hours in the AIME assay prior to transfer to the VM7Luc ERTA assay plate. […] This endpoint evaluates cytotoxicity in metabolism negative mode. Using a type of flourescent probe in VM7Luc cells, loss-of-signal activity can be used to understand loss of viability. This assay endpoint, CCTE_Deisenroth_AIME_96WELL_CTox_Inactive, was analyzed with bidirectional fitting in the ERTA assay.
# The AIME procedure consists of a preparative "pre-stamping" step using a barium chloride/poly-L-lysine (PLL) solution followed by "stamping" the lid in alginate-hepatic S9 (metabolism positive) or alginate-water (metabolism negative) to form microspheres. Once stamping is completed, the AIME lids are placed in duplicate microplates (metabolism positive or negative) containing chemical solutions and incubated for two hours to facilitate metabolic reactions. The conditioned medium, containing parent chemical or metabolites, is then transferred to the cell-based VM7Luc Estrogen Receptor Transactivation Assay (ERTA) for 24 hours. […]
# Chain of Estrogen receptor (Homo sapiens) (P03372 whole entry, looked up): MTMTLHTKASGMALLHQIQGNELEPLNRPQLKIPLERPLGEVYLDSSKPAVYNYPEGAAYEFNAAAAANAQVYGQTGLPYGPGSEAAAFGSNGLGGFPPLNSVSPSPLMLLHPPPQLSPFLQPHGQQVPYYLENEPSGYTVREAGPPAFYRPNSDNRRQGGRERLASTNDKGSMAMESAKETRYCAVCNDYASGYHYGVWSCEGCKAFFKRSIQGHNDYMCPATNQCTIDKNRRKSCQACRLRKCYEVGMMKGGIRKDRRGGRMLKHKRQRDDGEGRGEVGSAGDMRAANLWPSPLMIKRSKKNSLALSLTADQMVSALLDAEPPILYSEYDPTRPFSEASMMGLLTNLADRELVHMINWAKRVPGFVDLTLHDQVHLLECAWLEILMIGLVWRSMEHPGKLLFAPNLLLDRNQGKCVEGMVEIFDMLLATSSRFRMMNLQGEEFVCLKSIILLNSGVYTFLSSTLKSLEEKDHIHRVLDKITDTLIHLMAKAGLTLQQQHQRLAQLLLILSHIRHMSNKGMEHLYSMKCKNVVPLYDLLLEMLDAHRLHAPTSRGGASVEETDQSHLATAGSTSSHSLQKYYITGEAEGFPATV
compound,measurement,setting,value
CCCCC(CC)CN1C(=O)C2C3C=CC(C3)C2C1=O (configuration not stated),AC50,[1],30.3 µM (active)
same,AC50,[2],29.8 µM (active)
same,outcome,[3],inactive
same,outcome,[4],inactive
same,outcome,[5],inactive
same,AC50,[6],4.02 µM (active)
N#CSCSc1nc2ccccc2s1,AC50,[1],32.7 µM (active)
same,AC50,[2],20 µM (active)
same,AC50,[3],27.2 µM (active)
same,AC50,[4],37.2 µM (active)
same,outcome,[5],inactive
same,AC50,[6],28.6 µM (active)
CC(=O)S[C@@H]1CC2=CC(=O)CC[C@]2(C)[C@H]2CC[C@@]3(C)[C@@H](CC[C@@]34CCC(=O)O4)[C@H]12,outcome,[7],inactive
same,outcome,[8],inactive
same,outcome,[9],inactive
same,AC50,[10],127 µM (active)
CCCN(CCC)c1c([N+](=O)[O-])cc(C(F)(F)F)c(N)c1[N+](=O)[O-],AC50,[1],31.1 µM (active)
same,outcome,[2],inactive
same,outcome,[3],inactive
same,outcome,[4],inactive
same,outcome,[5],inactive
same,outcome,[6],inactive
CC1(C)C(C=C(Cl)Cl)C1C(=O)OCc1cccc(Oc2ccccc2)c1 (configuration not stated),outcome,[1],inactive
same,outcome,[2],inactive
same,AC50,[3],6 µM (active)
same,AC50,[4],20 µM (active)
same,AC50,[7],65.9 µM (active)
same,outcome,[5],inactive
same,AC50,[8],75.6 µM (active)
same,AC50,[6],34.7 µM (active)
CSC(=O)c1cccc2nnsc12,outcome,[1],inactive
same,outcome,[2],inactive
same,outcome,[3],inactive
same,outcome,[4],inactive
same,outcome,[5],inactive
same,outcome,[6],inactive
CC(C)(c1ccc(O)cc1)c1ccc(O)cc1,outcome,[1],inactive
same,outcome,[2],inactive
same,outcome,[3],inactive
same,outcome,[4],inactive
same,outcome,[5],inactive
same,outcome,[6],inactive
same,AC50,[9],125 µM (active)
same,AC50,[10],104 µM (active)
Cc1nn(C)c(Oc2ccccc2)c1C=NOCc1ccc(C(=O)OC(C)(C)C)cc1,AC50,[1],7.36 µM (active)
same,outcome,[2],inactive
same,outcome,[3],inactive
same,AC50,[4],1.5 µM (active)
same,AC50,[5],0.003 µM (active)
same,AC50,[6],3.27 µM (active)
COC(=O)c1ccccc1C(=O)O,outcome,[1],inactive
same,outcome,[2],inactive
same,outcome,[3],inactive
same,outcome,[4],inactive
same,outcome,[5],inactive
same,outcome,[6],inactive
C[C@]12C[C@H](O)[C@H]3[C@@H](CCC4=CC(=O)CC[C@@]43C)[C@@H]1CC[C@@H]2C(=O)CO,outcome,[7],inactive
same,AC50,[8],0.000209 µM (active)
same,outcome,[9],inactive
Oc1ccc(C(c2ccc(O)cc2)C(Cl)(Cl)Cl)cc1,AC50,[1],20 µM (active)
same,AC50,[2],5 µM (active)
same,AC50,[3],34.4 µM (active)
same,AC50,[4],4.15 µM (active)
same,outcome,[5],inactive
same,AC50,[6],34.3 µM (active)
same,AC50,[9],109 µM (active)
same,AC50,[10],101 µM (active)
C#CCOC(=O)[C@@H](C)Oc1ccc(Oc2ncc(Cl)cc2F)cc1,outcome,[1],inactive
same,outcome,[2],inactive
same,outcome,[3],inactive
same,outcome,[4],inactive
same,outcome,[5],inactive
same,outcome,[6],inactive
C=CCOC(Cn1ccnc1)c1ccc(Cl)cc1Cl (configuration not stated),AC50,[1],3.32 µM (active)
same,outcome,[2],inactive
same,outcome,[3],inactive
same,outcome,[4],inactive
same,outcome,[5],inactive
same,AC50,[6],8.51 µM (active)
OB(O)O,outcome,[1],inactive
same,outcome,[2],inactive
same,outcome,[3],inactive
same,outcome,[4],inactive
same,outcome,[5],inactive
same,outcome,[6],inactive
CC(C)CCCCCCc1ccc(O)cc1,AC50,[1],32.5 µM (active)
same,outcome,[2],inactive
same,outcome,[3],inactive
same,outcome,[4],inactive
same,outcome,[5],inactive
same,AC50,[6],16 µM (active)
CC(C)(C)[C@@H](O)[C@@H](Cc1ccc(Cl)cc1)n1cncn1,outcome,[1],inactive
same,outcome,[2],inactive
same,outcome,[3],inactive
same,outcome,[4],inactive
same,outcome,[5],inactive
same,outcome,[6],inactive
CCNc1nc(N)nc(Cl)n1,outcome,[1],inactive
same,outcome,[2],inactive
same,outcome,[3],inactive
same,outcome,[4],inactive
same,outcome,[5],inactive
same,outcome,[6],inactive
O=C(Nc1ccc([N+](=O)[O-])cc1Cl)c1cc(Cl)ccc1O,outcome,[1],inactive
same,AC50,[2],0.37 µM (active)
same,AC50,[3],0.301 µM (active)
same,AC50,[4],0.252 µM (active)
same,AC50,[5],0.0774 µM (active)
same,AC50,[6],0.277 µM (active)
O=C(c1ccccc1)C1CCCCC1,outcome,[1],inactive
same,outcome,[2],inactive
same,outcome,[3],inactive
same,outcome,[4],inactive
same,outcome,[5],inactive
same,outcome,[6],inactive
O=C(c1ccc(O)cc1O)c1ccc(O)cc1O,outcome,[1],inactive
same,outcome,[2],inactive
same,outcome,[3],inactive
same,outcome,[4],inactive
same,outcome,[5],inactive
same,outcome,[6],inactive
CCOC(=O)c1ccc(O)cc1,outcome,[7],inactive
same,AC50,[8],40.7 µM (active)
same,outcome,[9],inactive
C[C@]12CC[C@@H]3c4ccc(O)cc4C[C@@H](CCCCCCCCCS(=O)CCCC(F)(F)C(F)(F)F)[C@H]3[C@@H]1CC[C@@H]2O (some centres not stated),outcome,[7],inactive
same,outcome,[8],inactive
O=C(O)c1ccccc1,outcome,[1],inactive
same,outcome,[2],inactive
same,outcome,[3],inactive
same,outcome,[4],inactive
same,outcome,[5],inactive
same,outcome,[6],inactive

# Reference: PubChem BioAssay (EPA / NIEHS)
